Test results reported in PubChem BioAssay.
For some of these results: Results with a measured potency or affinity are listed apart. The source made the active and inactive calls. Unless noted, how the calls were made is not given here.

What was measured:
[1] = antimalarial activity against Dd2 strain (AID 2302;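 active means growth inhibition above 50% at the single 2 µM test dose, taken to imply half-maximal potency below 2 µM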;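 further: 0% = DMSO untreated growth and 100% = chloroquine plus artemisinin killed control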); conditions: P. falciparum Dd2 in RBCs, LDH growth readout, 72 h; at 2 µM; stronger effect = higher value
[2] = HepG2 cytotoxicity, primary screen, cytotoxicity control for P. falciparum antimalarial project, cell-based, ATP luminescence (AID 2303;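 active means inhibition above 50%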;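 further: 0% = DMSO wells and 100% = digitonin-killed cells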); conditions: HepG2 viability, 24-48 h, at 10 µM, stronger effect = higher value
[3] = molecular target: L-lactate dehydrogenase (Plasmodium falciparum (isolate CDC / Honduras)) (UniProt Q27743); experiment: PfLDH activity inhibition – cell lysate, 3D7 strain, counter-screen for P. falciparum growth inhibition project (AID 2304);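 further: 0% = vehicle and 100% = reference inhibitor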; conditions: P. falciparum 3D7 crude extract, LDH APAD/NBT absorbance; at 2 µM; stronger effect = higher value
[4] = inhibition of 3D7 malaria parasite growth – strain 3D7 (AID 2306);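 further: 0% = DMSO wells and 100% = chloroquine plus artemisinin control wells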; conditions: P. falciparum 3D7 erythrocytic growth, LDH absorbance, 72 h; at 2 µM; stronger effect = higher value
[5] = molecular target: Calcium-dependent protein kinase 1 (Plasmodium falciparum (isolate 3D7)) (UniProt P62344); experiment: PfCDPK1 kinase inhibitors, biochemical, TCAMS library (AID 1159585; cut-off not given, nearly all actives have IC50 up to about 0.98 µM;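 further: inhibitors leave more ATP so luminescence rises with inhibition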); conditions: recombinant PfCDPK1, Kinase-Glo ATP depletion luminescence
[6] = molecular target: Plasmodium falciparum protein kinase 6 (PK6, PF3D7_1337100) (UniProt Q8IDW1); experiment: PfPK6 kinase inhibitors, biochemical, TCAMS library (AID 1159586); conditions: recombinant PfPK6, Kinase-Glo ATP depletion luminescence
[7] = molecular target: Protein kinase 7 (PK7), Plasmodium falciparum 3D7 (PF3D7_0213400) (UniProt Q7YTF7); experiment: inhibition of Plasmodium PK7 catalytic activity – biochemical, TCAMS antimalarial set, Kinase-Glo luminescence (AID 1159587); conditions: recombinant PfPK7, Kinase-Glo ATP depletion luminescence
[8] = molecular target: Calcium-dependent protein kinase 4 (Plasmodium falciparum (isolate 3D7)) (UniProt Q8IBS5); experiment: PfCDPK4 kinase inhibitors, biochemical, TCAMS library (AID 1159588; cut-off not given, nearly all actives have IC50 up to about 0.91 µM); conditions: recombinant PfCDPK4, Kinase-Glo ATP depletion luminescence
Calcium-dependent protein kinase 4 (Plasmodium falciparum (isolate 3D7)), sequence (Q8IBS5 whole entry, looked up): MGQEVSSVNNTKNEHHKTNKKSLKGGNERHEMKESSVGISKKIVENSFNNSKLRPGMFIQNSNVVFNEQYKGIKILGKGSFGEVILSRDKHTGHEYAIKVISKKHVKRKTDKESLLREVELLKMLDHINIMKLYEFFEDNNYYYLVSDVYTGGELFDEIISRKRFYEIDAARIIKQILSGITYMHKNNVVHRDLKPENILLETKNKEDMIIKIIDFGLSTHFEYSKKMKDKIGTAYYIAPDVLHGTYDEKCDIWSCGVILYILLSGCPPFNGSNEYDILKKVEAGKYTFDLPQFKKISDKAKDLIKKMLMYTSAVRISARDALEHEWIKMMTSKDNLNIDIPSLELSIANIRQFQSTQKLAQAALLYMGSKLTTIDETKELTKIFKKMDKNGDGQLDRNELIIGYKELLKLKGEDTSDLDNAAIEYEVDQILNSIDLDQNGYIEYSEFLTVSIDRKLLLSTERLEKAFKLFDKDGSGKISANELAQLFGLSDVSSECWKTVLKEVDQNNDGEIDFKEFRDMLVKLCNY

Plasmodium falciparum protein kinase 6 (PK6, PF3D7_1337100), sequence (Q8IDW1 1-305): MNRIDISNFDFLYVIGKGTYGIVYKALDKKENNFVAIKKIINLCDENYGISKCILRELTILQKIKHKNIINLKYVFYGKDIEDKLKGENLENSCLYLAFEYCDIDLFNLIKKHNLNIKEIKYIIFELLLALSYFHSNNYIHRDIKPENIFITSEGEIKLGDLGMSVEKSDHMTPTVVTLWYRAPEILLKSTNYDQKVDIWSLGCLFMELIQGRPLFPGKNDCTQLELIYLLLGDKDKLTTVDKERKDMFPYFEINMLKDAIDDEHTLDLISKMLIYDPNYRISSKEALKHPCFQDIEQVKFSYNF
L-lactate dehydrogenase (Plasmodium falciparum (isolate CDC / Honduras)), sequence (Q27743 whole entry, looked up): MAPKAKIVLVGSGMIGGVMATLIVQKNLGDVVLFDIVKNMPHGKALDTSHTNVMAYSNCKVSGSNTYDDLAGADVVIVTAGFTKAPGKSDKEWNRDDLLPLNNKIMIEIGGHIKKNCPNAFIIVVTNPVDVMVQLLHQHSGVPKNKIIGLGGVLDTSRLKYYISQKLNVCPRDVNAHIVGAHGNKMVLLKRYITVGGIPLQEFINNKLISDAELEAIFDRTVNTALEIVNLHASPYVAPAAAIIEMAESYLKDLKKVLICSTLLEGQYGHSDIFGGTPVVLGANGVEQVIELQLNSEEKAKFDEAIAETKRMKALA
Protein kinase 7 (PK7), Plasmodium falciparum 3D7 (PF3D7_0213400), sequence (Q7YTF7 1-343): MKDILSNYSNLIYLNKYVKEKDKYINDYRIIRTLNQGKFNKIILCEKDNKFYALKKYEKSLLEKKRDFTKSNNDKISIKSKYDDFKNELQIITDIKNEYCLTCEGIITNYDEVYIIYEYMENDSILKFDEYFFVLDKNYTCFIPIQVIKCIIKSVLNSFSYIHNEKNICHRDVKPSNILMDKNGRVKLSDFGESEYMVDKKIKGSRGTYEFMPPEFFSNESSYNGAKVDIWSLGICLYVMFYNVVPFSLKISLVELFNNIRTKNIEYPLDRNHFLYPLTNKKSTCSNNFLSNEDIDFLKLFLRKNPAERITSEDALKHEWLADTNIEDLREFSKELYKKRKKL
Calcium-dependent protein kinase 1 (Plasmodium falciparum (isolate 3D7)), sequence (P62344 whole entry, looked up): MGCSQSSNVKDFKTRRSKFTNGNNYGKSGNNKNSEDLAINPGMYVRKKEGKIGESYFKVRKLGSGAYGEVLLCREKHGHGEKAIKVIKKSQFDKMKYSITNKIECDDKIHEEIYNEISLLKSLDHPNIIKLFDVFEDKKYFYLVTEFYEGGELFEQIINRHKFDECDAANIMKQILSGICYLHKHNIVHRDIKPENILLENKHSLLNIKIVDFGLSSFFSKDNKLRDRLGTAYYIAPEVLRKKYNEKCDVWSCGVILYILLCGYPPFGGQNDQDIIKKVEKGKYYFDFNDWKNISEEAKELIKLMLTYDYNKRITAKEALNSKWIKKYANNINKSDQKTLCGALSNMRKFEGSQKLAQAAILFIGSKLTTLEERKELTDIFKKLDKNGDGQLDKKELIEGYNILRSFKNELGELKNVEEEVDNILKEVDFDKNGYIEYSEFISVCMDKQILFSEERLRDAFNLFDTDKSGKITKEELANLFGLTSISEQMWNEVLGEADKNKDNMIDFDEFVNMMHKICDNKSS

O=C(NC(=Cc1cccc([N+](=O)[O-])c1)c1nc2ccccc2[nH]1)c1cccc(Br)c1
inactive: inhibition [2] -1% | inhibition [3] 0% | outcome [5] | outcome [6] | outcome [7] | outcome [8]
active: growth inhibition [1] 88% | growth inhibition [4] 85%

COc1ccc2nccc([C@@H](O)CN3CCC(NCc4nc5c(F)cccc5[nH]4)CC3)c2c1
inactive: growth inhibition [1] 6% | inhibition [2] -6% | inhibition [3] -7% | outcome [5] | outcome [6] | outcome [7] | outcome [8]
active: growth inhibition [4] 103%

O=C(Nc1ccc(-c2nc3ccccc3[nH]2)cc1)c1cccc([N+](=O)[O-])c1
inactive: inhibition [2] 45% | inhibition [3] -3% | outcome [5] | outcome [6] | outcome [7] | outcome [8]
active: growth inhibition [1] 56% | growth inhibition [4] 101%

O=C(Nc1ccc(-c2cccc(-c3nc4ccc(C(F)(F)F)cc4[nH]3)c2)cc1)c1ccncc1
active: inhibition [2] 63% | growth inhibition [4] 101%
inactive: growth inhibition [1] 23% | inhibition [3] -4% | outcome [5] | outcome [6] | outcome [7] | outcome [8]

COc1ccc(-c2nc(NC(=O)Cc3coc4cc(OC)ccc34)sc2C)cc1
inactive: inhibition [2] 9% | inhibition [3] -2% | outcome [5] | outcome [6] | outcome [7] | outcome [8]
active: growth inhibition [1] 77% | growth inhibition [4] 100%

CC(=O)c1sc2ccccc2c1O
inactive: growth inhibition [1] -2% | inhibition [2] 14% | inhibition [3] 6% | outcome [5] | outcome [6] | outcome [7] | outcome [8]
active: growth inhibition [4] 91%

Cc1cc2nc(-c3cccc(C(=O)NC4CCN(Cc5ccccc5)CC4)c3)[nH]c2cc1C
inactive: growth inhibition [1] 13% | inhibition [2] 32% | inhibition [3] 2% | outcome [5] | outcome [6] | outcome [7] | outcome [8]
active: growth inhibition [4] 101%

CN1CCN(c2ccnc3ccc(NC(=O)Cc4cccc(Cl)c4Cl)cc23)CC1
active: growth inhibition [1] 64% | growth inhibition [4] 102%
inactive: inhibition [2] 8% | inhibition [3] 3% | outcome [5] | outcome [6] | outcome [7] | outcome [8]

COc1ccc2nccc([C@@H](O)CN3[C@@H]4CC[C@H]3CC(NCc3ccc5c(n3)NC(=O)CS5)C4)c2n1 (stereo partly drawn)
inactive: growth inhibition [1] 11% | inhibition [2] -1% | inhibition [3] 4% | outcome [5] | outcome [6] | outcome [7] | outcome [8]
active: growth inhibition [4] 99%

COC(=O)c1cc(C(O)CNC(C)CCCc2ccccc2)ccc1O (stereo not drawn)
inactive: inhibition [2] 17% | inhibition [3] 0% | outcome [5] | outcome [6] | outcome [7] | outcome [8]
active: growth inhibition [1] 97% | growth inhibition [4] 99%

O=C(NCC1CCN(Cc2cccc(C(F)(F)F)c2)C1)c1cc(-c2cccc(F)c2)cs1 (stereo not drawn)
inactive: growth inhibition [1] 5% | inhibition [2] 19% | inhibition [3] -3% | outcome [5] | outcome [6] | outcome [7] | outcome [8]
active: growth inhibition [4] 87%

O=C(Nc1ccc(Cl)cc1)OCCn1nnnc1C(c1ccc(Cl)cc1)N1CCOCC1 (stereo not drawn)
active: growth inhibition [1] 79% | growth inhibition [4] 90%
inactive: inhibition [2] 1% | inhibition [3] 4% | outcome [5] | outcome [6] | outcome [7] | outcome [8]

Cc1ccc(NC(=O)c2ccc(CN3CCCN(CC4CCCCC4)CC3)cc2)cc1C
inactive: growth inhibition [1] 32% | inhibition [2] 38% | inhibition [3] 3% | outcome [5] | outcome [6] | outcome [7] | outcome [8]
active: growth inhibition [4] 86%

O=C(Nc1cccc(CN2CCCN(Cc3cccc(F)c3)CC2)c1)c1ccc(Cl)c(Cl)c1
active: growth inhibition [4] 85%
inactive: growth inhibition [1] 6% | inhibition [2] 28% | inhibition [3] -1% | outcome [5] | outcome [6] | outcome [7] | outcome [8]

CCOC(=O)N1CCN(CCCNc2c3ccc(Cl)cc3nc3ccc(OC)cc23)CC1
active: growth inhibition [1] 100% | inhibition [2] 52% | growth inhibition [4] 101%
inactive: inhibition [3] 3% | outcome [5] | outcome [6] | outcome [7] | outcome [8]

OCC1CCN(Cc2ccc(-c3ccc(-c4nc5ccc(C(F)(F)F)cc5[nH]4)cc3)cc2)CC1
active: growth inhibition [1] 91% | growth inhibition [4] 100%
inactive: inhibition [2] 17% | inhibition [3] -2% | outcome [5] | outcome [6] | outcome [7] | outcome [8]

CCCc1nc2c(N3CC(NC(=O)/C=C/c4ccccc4)C3)cccc2n1C1CC1
inactive: inhibition [2] 1% | inhibition [3] 0% | outcome [5] | outcome [6] | outcome [7] | outcome [8]
active: growth inhibition [1] 68% | growth inhibition [4] 83%

O=C(Nc1cc(C(F)(F)F)ccc1N1CCOCC1)C(Cl)(Cl)Cl
inactive: inhibition [2] -5% | inhibition [3] 5% | outcome [5] | outcome [6] | outcome [7] | outcome [8]
active: growth inhibition [1] 100% | growth inhibition [4] 100%

CCCCc1ccc(NC(=O)Nc2cccc(CCNCc3ccccc3)c2)cc1
active: growth inhibition [4] 94%
inactive: growth inhibition [1] 13% | inhibition [2] 3% | inhibition [3] 2% | outcome [5] | outcome [6] | outcome [7] | outcome [8]

COc1ccc(OC)c2c1CCN(CCN1CCC(C(=O)Nc3ccc(C(=O)Nc4ccc(Cl)cc4)cc3)CC1)C2
inactive: inhibition [2] 25% | inhibition [3] -2% | outcome [5] | outcome [6] | outcome [7] | outcome [8]
active: growth inhibition [1] 100% | growth inhibition [4] 100%

CCC(=O)c1ccc(-c2ccc(=O)n(CC(=O)N(CCN(CC)CC)Cc3ccc(-c4ccc(C(F)(F)F)cc4)cc3)n2)cc1
inactive: inhibition [3] -7% | outcome [5] | outcome [6] | outcome [7] | outcome [8]
active: growth inhibition [1] 67% | inhibition [2] 91% | growth inhibition [4] 98%

CCOc1ccc2nc(C)cc(NN=Cc3ccccc3F)c2c1
inactive: inhibition [2] 0% | inhibition [3] -3% | outcome [5] | outcome [6] | outcome [7] | outcome [8]
active: growth inhibition [1] 99% | growth inhibition [4] 101%

O=C(Nc1cccc(-c2ccc(-c3nc4ccccc4[nH]3)cc2)c1)Nc1ccc(F)c(F)c1F
active: growth inhibition [4] 100%
inactive: growth inhibition [1] 38% | inhibition [2] 45% | inhibition [3] 5% | outcome [5] | outcome [6] | outcome [7] | outcome [8]

COc1cc(F)c2ncc(F)c(CCN3C[C@H](CNCc4ccc5c(n4)NC(=O)CS5)[C@H](O)C3)c2c1
active: growth inhibition [4] 91%
inactive: growth inhibition [1] 47% | inhibition [2] 10% | inhibition [3] 2% | outcome [5] | outcome [6] | outcome [7] | outcome [8]

COc1ccc2c(c1)CC(C)(C)NC2CCCCCCCCC1NC(C)(C)Cc2cc(OC)ccc21 (stereo not drawn)
inactive: inhibition [2] 42% | inhibition [3] 0% | outcome [5] | outcome [6] | outcome [7] | outcome [8]
active: growth inhibition [1] 62% | growth inhibition [4] 98%

CC(C)NCc1cccc(-c2cccc(NC(=O)c3ccc(C#N)cc3)c2)c1
inactive: growth inhibition [1] 20% | inhibition [2] 18% | inhibition [3] 0% | outcome [5] | outcome [6] | outcome [7] | outcome [8]
active: growth inhibition [4] 97%

Cc1nc(-c2ccc(-c3ccc(C(=O)Nc4ccc(I)c(OCC5CCCN5C)c4)cc3)c(C)c2)no1 (stereo not drawn)
active: inhibition [2] 100% | growth inhibition [4] 97%
inactive: growth inhibition [1] 39% | inhibition [3] -2% | outcome [5] | outcome [6] | outcome [7] | outcome [8]

CC(C)(c1ccccc1)c1ccc(O)c(CN2CCOCC2)c1
active: growth inhibition [1] 88% | growth inhibition [4] 99%
inactive: inhibition [2] -7% | inhibition [3] 2% | outcome [5] | outcome [6] | outcome [7] | outcome [8]

COc1ccc(NC(=O)/C=C/c2ccccc2Cl)cc1OCCN1CCC(NCc2ccccc2)CC1
inactive: inhibition [2] 28% | inhibition [3] 7% | outcome [5] | outcome [6] | outcome [7] | outcome [8]
active: growth inhibition [1] 101% | growth inhibition [4] 106%

c1ccc2cc3c(Nc4ccc(N5CCCCC5)cc4)ccnc3cc2c1
inactive: growth inhibition [1] 36% | inhibition [2] 21% | inhibition [3] -4% | outcome [5] | outcome [6] | outcome [7] | outcome [8]
active: growth inhibition [4] 100%

COc1cc(Cc2cnc(N)nc2N)ccc1OCc1ccc(NC(C)=O)cc1
inactive: growth inhibition [1] 0% | inhibition [2] 9% | inhibition [3] -6% | outcome [5] | outcome [6] | outcome [7] | outcome [8]
active: growth inhibition [4] 98%

COCCNCc1ccc(-c2cccc(CNC3CCN(Cc4ccccc4)CC3)c2)cc1
inactive: inhibition [2] 30% | inhibition [3] 0% | outcome [5] | outcome [6] | outcome [7] | outcome [8]
active: growth inhibition [1] 101% | growth inhibition [4] 100%

CC1CCCCC1N(C)C1CCN(CCCNC(=O)C=Cc2cccc(C(F)(F)F)c2)CC1 (stereo not drawn)
active: growth inhibition [4] 100%
inactive: growth inhibition [1] 17% | inhibition [2] 47% | inhibition [3] -2% | outcome [5] | outcome [6] | outcome [7] | outcome [8]

COc1ccc(NC(=O)Nc2ccc(Nc3nc(C)cc(N4CCCC4)n3)cc2)cc1
inactive: inhibition [2] 14% | inhibition [3] -2% | outcome [5] | outcome [6] | outcome [7] | outcome [8]
active: growth inhibition [1] 100% | growth inhibition [4] 101%

Cc1cc(-c2ccc3occ(CCN)c3c2)cnc1N
active: growth inhibition [1] 56% | growth inhibition [4] 92%
inactive: inhibition [2] -5% | inhibition [3] -2% | outcome [5] | outcome [6] | outcome [7] | outcome [8]

CCCCCCN1CCCN(Cc2ccc(C(=O)Nc3ccc(CCC)cc3)cc2)CC1
inactive: inhibition [2] 45% | inhibition [3] -3% | outcome [5] | outcome [6] | outcome [7] | outcome [8]
active: growth inhibition [1] 56% | growth inhibition [4] 92%

COc1ccc(N2CCN(CCCCNC(=O)c3ccc(/C=C/c4ccc(Cl)c(Cl)c4)cc3)CC2)c(OC)c1
inactive: inhibition [3] -8% | outcome [5] | outcome [6] | outcome [7] | outcome [8]
active: growth inhibition [1] 51% | inhibition [2] 51% | growth inhibition [4] 101%

N#CN1CC[C@@H](NS(=O)(=O)Cc2ccc(Cl)c(Cl)c2)C1
active: growth inhibition [1] 94% | growth inhibition [4] 94%
inactive: inhibition [2] 13% | inhibition [3] -3% | outcome [5] | outcome [6] | outcome [7] | outcome [8]

CCCCCCCN1CCC(CC(=O)Nc2ccnc3ccc(OC)cc23)CC1
active: growth inhibition [1] 52% | growth inhibition [4] 97%
inactive: inhibition [2] 15% | inhibition [3] -2% | outcome [5] | outcome [6] | outcome [7] | outcome [8]

CCCCNCc1ccc(-c2nc(CN(CCCn3ccnc3)C(=O)Nc3ccc(CC)cc3)cs2)cc1
inactive: inhibition [2] 21% | inhibition [3] 6% | outcome [5] | outcome [6] | outcome [7] | outcome [8]
active: growth inhibition [1] 56% | growth inhibition [4] 101%

COc1cc2nc(NCCc3ccccc3)nc(NCc3nccs3)c2cc1OC
active: growth inhibition [1] 93% | growth inhibition [4] 99%
inactive: inhibition [2] 1% | inhibition [3] 0% | outcome [5] | outcome [6] | outcome [7] | outcome [8]
